AmpC inh no detg – AmpC beta-lactamase inhibition without detergent | P00811 | Potency, µM (titrated, usually from 57.1 µM), for inactives: at the top dose activity change, negative = inhibition, most hits filed as inhibitors | AID 485341 | 330,000 compounds, 0.52% hits | AmpC nitrocefin hydrolysis, absorbance 480 nm, 0.0001% Triton;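 also: potency is read from the fitted curve at half-maximal effect; plate controls were no compound for no effect and no enzyme for full effect; nearly all actives have a fitted effect of over 20% in size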
Target sequence (P00811 whole entry, looked up): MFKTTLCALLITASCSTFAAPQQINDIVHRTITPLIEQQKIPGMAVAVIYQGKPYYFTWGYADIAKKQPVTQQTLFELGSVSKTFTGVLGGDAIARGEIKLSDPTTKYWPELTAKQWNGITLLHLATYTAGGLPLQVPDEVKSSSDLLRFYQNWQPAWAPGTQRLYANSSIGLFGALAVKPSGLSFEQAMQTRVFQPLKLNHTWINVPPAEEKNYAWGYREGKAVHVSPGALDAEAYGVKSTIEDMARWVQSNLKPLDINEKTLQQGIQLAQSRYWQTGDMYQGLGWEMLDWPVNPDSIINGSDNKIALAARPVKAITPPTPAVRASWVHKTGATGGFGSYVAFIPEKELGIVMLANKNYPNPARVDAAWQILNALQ
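20 mM phosphate pH 7.0 + 0.01% (detergent screen) or 0.0001% Triton X-100; 5.3 nM AmpC reagent; cpd preinc 15 min RT; nitrocefin (800 uM stock) to start; A480 q20 s × 4 min; Activity was normalised to no-enzyme and no-compound control wells.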
SARS PLpro yeast – SARS-CoV PLP inhibition in yeast | S. cerevisiae expressing SARS-CoV PLpro, growth rescue | Potency, µM (series often up to 32.9 µM), for the others: at the highest dose activity, positive = growth rescue, hits mostly activators | 330,000 compounds, 0.19% hits | AID 485353; calls by dose curve; also: potency is read from the fitted curve at half-maximal effect; 0% is about no effect; nearly all actives have a fitted effect of over 55% in size
Shiga inhibitor – blocks Shiga toxin action in Vero cells; 290,000 compounds, 9.2% hits; inhibition, % at 38.7 µM; Vero cells, Shiga toxin protein synthesis inhibition reporter; in the data active = inhibition mostly above about 28%, no sharp cut-off; inactive = mostly below about 43%; also: 0% is about no effect
AMA1-RON2 inh – AMA1-RON2 (P. falciparum) interaction inhibition. AlphaScreen AMA1-biotinylated RON2 peptide binding. Potency, µM (top dose mostly 58.2 µM), inactives show at the top dose activity change, negative = inhibition, hits mostly inhibitors. 360,000 compounds, 0.2% hits. AID 720542;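 also: potency is read from the fitted curve at half-maximal effect; 0% = vehicle wells and -100% = peptide control; nearly all actives have a fitted effect of over 45% in size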
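AMA1 (3D7) with his tag at 25 nM final met compounds first, then biotinylated RON2 peptide at 25 nM; detection used donor plus acceptor beads, 10 µg/mL apiece, read by AlphaScreen after 30 min at room temperature.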
AmpC detergent – blocks E. coli AmpC beta-lactamase in detergent assay; P00811; AmpC hydrolysis of nitrocefin, absorbance 480 nm, 0.01% Triton; Potency, µM (doses to about 114 µM), inactives show at the highest dose activity change, negative = inhibition, actives largely listed as inhibitors; 370,000 compounds, 0.041% hits; AID 485294;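 also: potency is read from the fitted curve at half-maximal effect; 0% = no-compound wells and -100% = no-enzyme wells; nearly all actives have a fitted effect of over 25% in size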
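AmpC (5.3 nM in the dispensed reagent) in 20 mM phosphate pH 7.0 with 0.01% (detergent screen) or 0.0001% Triton X-100 was preincubated with compounds for 15 min at room temperature. Nitrocefin was then added from an 800 uM solution, and hydrolysis was followed at 480 nm.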
CHX counter – affects cycloheximide protein synthesis inhibition readout, counter-screen; cell reporter, cycloheximide protein synthesis inhibition counterscreen; max response, %; 300,000 compounds, 12% hits; in the data active = max response mostly above about 13%, no sharp cut-off; inactive = mostly below about 14%; also: read at 38.3 µM for the half of the compounds with a filed dose; 0% is about no effect
Starred values were filed as active, the others as inactive; [ ] = dose if it differs, or a comment. Many of the other results were omitted from the sample, so hits are more common in it than they were. Unless noted, calls follow the shape of the dose curve; as a rule, active = well fitted curve in the direction sought with a large enough effect; inconclusive = small, poorly fitted or top-dose-only effect, or another doubt; inactive = no such curve, though single readings can be large; an effect the other way counts as inactive or inconclusive.

What do the screens show for `Cc1ccccc1OC(=O)c1cccnc1`?
AmpC inh no detg: -6%; SARS PLpro yeast: 2%; Shiga inhibitor: -13; AMA1-RON2 inh: 5%; AmpC detergent: -12%; CHX counter: -4

What do the screens show for `COc1ccc(-c2cc(C(=O)N3CCCCC3)no2)cc1OC`?
AmpC inh no detg: 11%; SARS PLpro yeast: -1%; Shiga inhibitor: 77*; AMA1-RON2 inh: -1%; AmpC detergent: 1%; CHX counter: 39*

What do the screens show for `COC(=O)C1=C(c2ccc(-c3ccccc3)c(F)c2)C[C@@H]2CC[C@H]1N2C(=O)NC(C)C`?
AmpC inh no detg: 179%; SARS PLpro yeast: 3%; AMA1-RON2 inh: -1%; AmpC detergent: -7%

Results for Cc1nc2cc(Nc3nnc(-c4ccccc4)c4ccccc34)ccc2n1C ?
AmpC inh no detg: 86%; SARS PLpro yeast: -2%; Shiga inhibitor: 45; AMA1-RON2 inh: -3%; AmpC detergent: -1%; CHX counter: 45*

Results for Cc1ccc(-c2ccc3nnc(SCC(N)=O)n3n2)cc1 ?
AmpC inh no detg: -5%; SARS PLpro yeast: 0%; Shiga inhibitor: -6; AMA1-RON2 inh: 0%; AmpC detergent: -10%; CHX counter: 9

Results for Cc1nc(Nc2ccc(Cl)c(Cl)c2)sc1C(=O)Nc1ccccc1 ?
AmpC inh no detg: -32%; SARS PLpro yeast: -84%; Shiga inhibitor: -28; AMA1-RON2 inh: -10%; AmpC detergent: inconclusive; CHX counter: 25*

How did Cc1ccc(NC(=S)NCc2ccc(Cl)cc2)c(C)c1 do in these assays?
AmpC inh no detg: -34%; SARS PLpro yeast: 0%; Shiga inhibitor: 9; AMA1-RON2 inh: 45%; AmpC detergent: inconclusive; CHX counter: 9

Results for Cc1cccc(NC(=O)C(NS(=O)(=O)c2ccc3c(c2)CCC(=O)N3)c2ccccc2)n1 (configuration not stated) ?
AmpC inh no detg: 25µM*; SARS PLpro yeast: 0%; Shiga inhibitor: 15; AMA1-RON2 inh: 14%; AmpC detergent: -6%; CHX counter: -2

Results for CCC(=O)Nc1ccc(-c2cc3ccccc3oc2=O)cc1 ?
AmpC inh no detg: -13%; SARS PLpro yeast: -1%; Shiga inhibitor: 107*; AMA1-RON2 inh: 0%; AmpC detergent: -10%; CHX counter: 38*

Results for Cc1c(C(=O)O)sc2c1c(=O)n(Cc1ccccc1)c(=O)n2C ?
AmpC inh no detg: -14%; SARS PLpro yeast: 3%; Shiga inhibitor: -7; AMA1-RON2 inh: -11%; AmpC detergent: 3%; CHX counter: 4

Results for COc1ccc(N2CCN(C(=O)CN(Cc3ccccc3)S(C)(=O)=O)CC2)cc1 ?
AmpC inh no detg: 67%; SARS PLpro yeast: 7%; Shiga inhibitor: -4; AMA1-RON2 inh: -7%; AmpC detergent: 5%; CHX counter: -3

Results for COc1ccc(C(=O)N2CCN(C3CCN(Cc4ccccc4)CC3)CC2)cc1OC ?
AmpC inh no detg: -1%; SARS PLpro yeast: 2%; Shiga inhibitor: -9; AMA1-RON2 inh: -21%; AmpC detergent: -22%; CHX counter: -3

How did Cc1noc(C)c1S(=O)(=O)Nc1ccc2c(c1)C(=O)N([C@H](C)CO)C[C@@H](C)[C@@H](CN(C)Cc1ccc3c(c1)OCO3)O2 do in these assays?
AmpC inh no detg: 209%; SARS PLpro yeast: -4%; AMA1-RON2 inh: 8%

What do the screens show for `COc1ccc(/C=C/C(=O)N2CCN(S(=O)(=O)/C=C/c3ccccc3)CC2)cc1OC`?
AmpC inh no detg: -1%; SARS PLpro yeast: -1%; Shiga inhibitor: -13; AMA1-RON2 inh: 0%; AmpC detergent: -9%; CHX counter: -1

How did Nc1nc(N2CCN(C(=O)c3ccco3)CC2)nc2ccc(Br)cc12 do in these assays?
AmpC inh no detg: -31%; SARS PLpro yeast: 0%; Shiga inhibitor: 50*; AMA1-RON2 inh: -3%; AmpC detergent: -17%; CHX counter: 25*

What do the screens show for `CCOC(=O)Cn1nc(NC(=O)c2ccc3c(c2)OCO3)cc1C`?
AmpC inh no detg: 39%; SARS PLpro yeast: -2%; Shiga inhibitor: 7; AMA1-RON2 inh: -1%; AmpC detergent: 6%; CHX counter: -2

Results for CCC(C)Sc1nc2c(cnn2-c2ccc(C)c(C)c2)c(=O)[nH]1 (configuration not stated) ?
AmpC inh no detg: 40µM*; SARS PLpro yeast: -2%; Shiga inhibitor: 2; AMA1-RON2 inh: -2%; AmpC detergent: -14%; CHX counter: -2

Results for COc1ccccc1C(=O)ON=C1c2ccccc2-c2ccccc21 ?
AmpC inh no detg: 1%; SARS PLpro yeast: -8%; Shiga inhibitor: 29; AMA1-RON2 inh: -6%[11.6 µM]; AmpC detergent: inconclusive; CHX counter: 19*

Results for COc1ccc(Nc2nc(N3CCCCC3)c3ccccc3n2)cc1 ?
AmpC inh no detg: -23%; SARS PLpro yeast: -15%; Shiga inhibitor: 37; AMA1-RON2 inh: -40%; AmpC detergent: 3%; CHX counter: 10

Results for CCS(=O)(=O)N1CCc2cc(C(=O)NCc3ccccc3)ccc21 ?
AmpC detergent: -4%

How did O=C(CSCc1c(Cl)cccc1Cl)Nc1nccs1 do in these assays?
AmpC inh no detg: -20%; SARS PLpro yeast: 13%; Shiga inhibitor: 109*; AMA1-RON2 inh: -4%; AmpC detergent: inconclusive; CHX counter: 42

Results for COC(=O)C1=C(C)N(Cc2ccccc2)C(=S)N[C@H]1c1cccc(C(F)(F)F)c1 ?
AmpC inh no detg: -25%; SARS PLpro yeast: -1%; Shiga inhibitor: 28*; AMA1-RON2 inh: 111%; AmpC detergent: -12%; CHX counter: 19*

Results for COc1ccccc1OCCOC(=O)Nc1ccccc1 ?
AmpC inh no detg: -11%; SARS PLpro yeast: 16%; Shiga inhibitor: 26*; AMA1-RON2 inh: 11%; AmpC detergent: -6%; CHX counter: 13*

Results for C=CCC1(CC=C)CCCN1C(=O)c1cc(COc2cncc(Cl)c2)on1 ?
AmpC inh no detg: 41%; SARS PLpro yeast: -1%; Shiga inhibitor: 35*; AmpC detergent: 2%; CHX counter: 36*

What do the screens show for `NC(=O)N/N=C/c1ccccc1OC(=O)c1cc2ccccc2oc1=O`?
AmpC inh no detg: -10%; SARS PLpro yeast: 14%; Shiga inhibitor: 77*; AMA1-RON2 inh: 38%; AmpC detergent: -10%; CHX counter: 26*

What do the screens show for `O=C(O)CSC1CC(=O)N(c2ccc(F)cc2)C1=O` (configuration not stated)?
AMA1-RON2 inh: -10%

How did O=C(COc1ccccc1)Nc1ccncc1Cl do in these assays?
AmpC inh no detg: -7%; SARS PLpro yeast: 6%; Shiga inhibitor: 92*; AMA1-RON2 inh: -9%; AmpC detergent: 3%; CHX counter: 52*

Screening results (PubChem BioAssay)
